# From PubChem BioAssay (NCATS)
# Records with an inconclusive call do not appear. A call without a number means that no potency is given here. The source made the active and inactive calls. Unless noted, the call rests on the fitted dose curve; in most records, active means well fitted curve in the direction sought with a large enough effect; inconclusive means small, poorly fitted or top-dose-only effect, or another doubt; inactive means no such curve, though single readings can be large; an effect the other way counts as inactive or inconclusive.
# Key:
# [1] = molecular target: Voltage-gated inwardly rectifying potassium channel KCNH2 (Homo sapiens) (UniProt Q12809); test: qHTS Assay for Small Molecule Inhibitors of the Human hERG Channel Activity (AID 588834); details: U2OS BacMam hERG, FluxOR thallium flux fluorescence; series mostly up to 46.1 µM;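 further: lower thallium flux fluorescence means stronger hERG block; nearly all actives have a fitted effect of over 50% in size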; further: potency means the concentration at half of the fitted maximal effect
# In short: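 hERG-BacMam U2OS, 2000 cells/well; 0.7X FluxOR loading 1 hr RT dark; cpd ~10 min 37 °C; stim buffer; FDSS fluorescence 2 min @ 1 s; AC50 Hill fit.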
# [2] = molecular target: Glutaminase kidney isoform, mitochondrial (Homo sapiens) (UniProt O94925); test: qHTS for Inhibitors of Glutaminase (GLS): LOPAC Validation (AID 624146); details: glutaminase enzyme activity inhibition; series mostly up to 46.1 µM; further: nearly all actives have a fitted effect of over 60% in size; further: potency means the concentration at half of the fitted maximal effect
# In short: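 Two-point fluorescence kinetic (t0, 30 min RT) for hKGA; glutamate detected via glutamate oxidase–HRP–Amplex Red. Substrate: 1 mM L-glutamine solution; buffer 45 mM KH2PO4, pH 8.2.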
# [3] = qHTS of Trypanosoma Brucei Inhibitors: LOPAC Validation (AID 624147); details: purified enzyme assay, luminescence, 45 min; series mostly up to 57.5 µM
# In short: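 T. brucei PYK with substrate was exposed to pin-transferred compounds across a concentration series, then started with 130 uM ADP (final). After 45 min at room temperature, Kinase-Glo Plus luminescence was read, normalized and curve-fitted.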
# [4] = molecular target: Glucagon-like peptide 1 receptor (Homo sapiens) (UniProt P43220); test: qHTS of GLP-1 Receptor Agonists: LOPAC Validation (AID 624148); details: GLP-1R agonist cell assay; series mostly up to 46.1 µM;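 further: higher luminescence signal means agonism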
# In short: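 HEK293 cells stably co-expressing a cAMP-responsive luciferase reporter and a hypersensitive GLP-1R were plated 12 h at 37 °C and exposed to compounds for 4-6 hr at 37 °C, 5% CO2. Luminescence was read 12 min after adding detection reagent.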
# [5] = qHTS of Nrf2 Activators: LOPAC Validation (AID 624149); details: Nrf2/ARE reporter cell assay; series mostly up to 46.1 µM
# In short: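 AREc32_Fluc cells, 1000/well in OPTI-MEM with 5% FBS, grown overnight, then exposed to compounds for 24 hr at 37 deg C, 5% CO2. ARE-driven firefly luciferase read by Steady-Glo luminescence after 30 min at RT.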
# [6] = S16 Schwann cell viability assay (CellTiter-Glo assay) (AID 624031); details: S16 rat Schwann cells viability, 24 h; series mostly up to 57.5 µM;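 further: cellular ATP luminescence as a viability measure; nearly all actives have a fitted effect of over 70% in size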
# In short: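 CellTiter-Glo ATP luminescence counter-screen in untransfected S16 rat Schwann cells, 24h compound exposure at 37 degree Celsius after overnight seeding (500-750 cells/well); response scaled between cell-free wells and DMSO (0% activity), curves classed by r2 and magnitude.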
# [7] = S16 Schwann cell PMP22 intronic element beta-lactamase assay (AID 624044; calls by dose curve; further: nearly all actives have a fitted effect of over 15% in size); details: S16 rat Schwann cells, PMP22 element beta-lactamase FRET, 24 h; series mostly up to 38.3 µM
# In short: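 Rat S16 Schwann cells with beta-Lac driven by a PMP22 intronic element, compound-treated 24 h at 37 °C. LiveBLAzer FRET B/G read: 460 nm normalized to potassium clavulanate vs DMSO; 535 nm FRET as viability; concentration-effect curves classified.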
# [8] = S16 Schwann cell PMP22 intronic element firefly luciferase assay (AID 624032); details: S16 rat Schwann cells, PMP22 element FLuc, 24 h; series mostly up to 57.5 µM; further: nearly all actives have a fitted effect of over 30% in size
# In short: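 Rat S16 Schwann cells stably carrying a PMP22 intronic element-driven Fluc reporter were seeded overnight, then exposed to compounds for 24 h at 37 °C. Luminescence was normalized to PTC124 (positive control) and DMSO (0% activity).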
# [9] = molecular target: Luciferin 4-monooxygenase (Photinus pyralis) (UniProt P08659); test: Biochemical firefly luciferase enzyme assay for NPC (AID 624030);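 further: purified P. pyralis luciferase at 10 nM with luciferin and ATP substrate; nearly all actives have a fitted effect of over 70% in size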; details: purified P. pyralis luciferase, luminescence, 5 min; series mostly up to 58.6 µM
# In short: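 Counter-screen for direct inhibition of the luciferase enzyme by approved-drug library compounds, run at 10 nM enzyme in 50 mM Tris acetate (final). Luminescence was read within 5 min of enzyme-buffer addition and normalized to PTC124 versus DMSO (0%).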
# Sequence of Glucagon-like peptide 1 receptor (Homo sapiens) (P43220 whole entry, looked up): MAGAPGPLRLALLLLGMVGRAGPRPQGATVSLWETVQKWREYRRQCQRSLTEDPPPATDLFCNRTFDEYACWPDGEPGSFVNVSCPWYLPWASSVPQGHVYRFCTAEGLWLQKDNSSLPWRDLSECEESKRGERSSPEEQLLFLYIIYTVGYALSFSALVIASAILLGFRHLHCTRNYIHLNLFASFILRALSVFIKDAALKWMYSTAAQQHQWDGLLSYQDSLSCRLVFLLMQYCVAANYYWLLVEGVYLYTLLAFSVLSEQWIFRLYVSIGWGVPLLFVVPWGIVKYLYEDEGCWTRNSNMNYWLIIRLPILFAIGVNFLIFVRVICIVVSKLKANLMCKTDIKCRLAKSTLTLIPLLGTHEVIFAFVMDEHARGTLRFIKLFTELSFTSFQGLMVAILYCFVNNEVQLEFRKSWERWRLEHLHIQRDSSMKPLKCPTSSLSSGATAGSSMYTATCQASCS
# Sequence of Glutaminase kidney isoform, mitochondrial (Homo sapiens) (O94925 whole entry, looked up, canonical isoform): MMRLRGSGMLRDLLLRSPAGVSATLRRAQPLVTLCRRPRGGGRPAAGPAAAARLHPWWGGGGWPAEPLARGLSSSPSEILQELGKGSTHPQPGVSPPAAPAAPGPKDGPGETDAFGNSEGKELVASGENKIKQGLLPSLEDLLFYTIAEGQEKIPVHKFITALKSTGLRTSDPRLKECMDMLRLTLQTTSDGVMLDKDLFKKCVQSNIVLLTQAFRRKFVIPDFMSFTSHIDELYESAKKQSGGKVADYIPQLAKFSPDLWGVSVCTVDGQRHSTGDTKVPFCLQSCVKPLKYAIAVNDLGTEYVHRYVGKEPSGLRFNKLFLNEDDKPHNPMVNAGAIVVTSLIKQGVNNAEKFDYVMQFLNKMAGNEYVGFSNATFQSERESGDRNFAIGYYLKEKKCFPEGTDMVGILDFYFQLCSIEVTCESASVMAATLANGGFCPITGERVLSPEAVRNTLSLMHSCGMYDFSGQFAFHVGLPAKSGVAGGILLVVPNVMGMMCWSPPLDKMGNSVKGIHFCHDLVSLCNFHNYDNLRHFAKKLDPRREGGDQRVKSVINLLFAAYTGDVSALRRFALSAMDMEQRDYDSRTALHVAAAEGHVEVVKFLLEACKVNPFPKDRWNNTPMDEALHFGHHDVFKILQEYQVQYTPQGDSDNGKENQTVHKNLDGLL
# Sequence of Voltage-gated inwardly rectifying potassium channel KCNH2 (Homo sapiens) (Q12809 whole entry, looked up): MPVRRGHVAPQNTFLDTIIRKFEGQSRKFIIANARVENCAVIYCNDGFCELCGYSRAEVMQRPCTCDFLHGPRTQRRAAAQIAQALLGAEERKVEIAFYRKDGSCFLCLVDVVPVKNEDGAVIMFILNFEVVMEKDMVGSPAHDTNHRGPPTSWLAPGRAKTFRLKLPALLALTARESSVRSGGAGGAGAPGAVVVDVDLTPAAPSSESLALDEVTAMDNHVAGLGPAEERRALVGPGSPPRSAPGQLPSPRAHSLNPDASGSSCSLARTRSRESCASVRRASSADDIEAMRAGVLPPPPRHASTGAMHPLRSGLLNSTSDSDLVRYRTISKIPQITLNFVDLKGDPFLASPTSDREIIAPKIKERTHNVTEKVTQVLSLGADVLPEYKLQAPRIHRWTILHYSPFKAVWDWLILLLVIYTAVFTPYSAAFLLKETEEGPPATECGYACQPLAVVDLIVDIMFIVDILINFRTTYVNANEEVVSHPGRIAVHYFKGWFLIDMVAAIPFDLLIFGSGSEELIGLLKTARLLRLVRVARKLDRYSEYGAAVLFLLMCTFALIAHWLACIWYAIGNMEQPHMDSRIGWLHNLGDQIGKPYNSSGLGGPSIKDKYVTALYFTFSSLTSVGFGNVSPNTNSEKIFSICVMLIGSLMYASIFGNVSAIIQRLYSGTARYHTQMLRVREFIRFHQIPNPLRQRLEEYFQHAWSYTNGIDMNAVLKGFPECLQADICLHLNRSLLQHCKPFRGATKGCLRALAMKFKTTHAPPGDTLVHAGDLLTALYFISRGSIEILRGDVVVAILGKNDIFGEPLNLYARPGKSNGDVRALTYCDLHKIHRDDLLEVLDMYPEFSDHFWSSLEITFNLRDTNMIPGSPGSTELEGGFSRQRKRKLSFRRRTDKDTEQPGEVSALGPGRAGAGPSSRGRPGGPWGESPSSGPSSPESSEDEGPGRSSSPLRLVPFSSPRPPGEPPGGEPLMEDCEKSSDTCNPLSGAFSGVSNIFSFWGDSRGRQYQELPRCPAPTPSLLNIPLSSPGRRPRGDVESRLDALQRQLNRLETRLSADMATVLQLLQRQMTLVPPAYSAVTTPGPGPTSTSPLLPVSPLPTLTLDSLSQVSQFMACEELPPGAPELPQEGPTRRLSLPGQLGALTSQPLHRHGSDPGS
# Sequence of Luciferin 4-monooxygenase (Photinus pyralis) (P08659 whole entry, looked up): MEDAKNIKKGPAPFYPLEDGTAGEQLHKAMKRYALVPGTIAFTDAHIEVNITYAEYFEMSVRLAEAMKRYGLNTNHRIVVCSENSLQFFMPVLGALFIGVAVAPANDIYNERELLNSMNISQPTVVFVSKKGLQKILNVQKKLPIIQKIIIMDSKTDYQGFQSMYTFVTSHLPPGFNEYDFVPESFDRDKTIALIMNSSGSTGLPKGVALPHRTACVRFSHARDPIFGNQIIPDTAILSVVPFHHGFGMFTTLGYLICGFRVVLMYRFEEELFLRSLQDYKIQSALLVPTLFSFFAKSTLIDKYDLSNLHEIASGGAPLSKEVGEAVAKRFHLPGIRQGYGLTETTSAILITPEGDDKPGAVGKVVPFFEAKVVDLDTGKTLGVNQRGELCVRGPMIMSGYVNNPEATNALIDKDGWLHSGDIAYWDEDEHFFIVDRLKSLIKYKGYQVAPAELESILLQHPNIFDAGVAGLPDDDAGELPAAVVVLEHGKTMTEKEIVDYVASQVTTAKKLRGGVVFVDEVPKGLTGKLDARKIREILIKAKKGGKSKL
smiles,measurement,setting,value
CN1CC[C@@]2(C)c3cc(O)ccc3N(C)C12 (stereo not given in full),Potency,[1],35.5 µM (active)
same,Potency,[2],10 µM (active)
same,Potency,[3],inactive
same,outcome,[4],inactive
same,Potency,[5],inactive
Nc1ccc(CCN2CCN(c3cccc(C(F)(F)F)c3)CC2)cc1,Potency,[1],2.24 µM (active)
same,Potency,[2],inactive
same,Potency,[3],inactive
same,outcome,[4],inactive
same,Potency,[5],inactive
Oc1ccc2c3c1O[C@H]1c4oc5ccccc5c4C[C@@]4(O)C(C2)N(CC2CC2)CCC314 (stereo not given in full),Potency,[1],0.355 µM (active)
same,Potency,[2],8.91 µM (active)
same,Potency,[3],inactive
same,Potency,[5],inactive
CO[C@H]1CC=C2CCN3CCC4=C(CC(=O)OC4)[C@]23C1,Potency,[1],inactive
same,Potency,[2],inactive
same,Potency,[3],inactive
same,outcome,[4],inactive
same,Potency,[5],inactive
CCCCCCCCCC(=O)O[C@H]1CC[C@H]2[C@@H]3CCC4=CC(=O)CC[C@]4(C)[C@H]3CC[C@]12C,Potency,[1],inactive
same,Potency,[6],inactive
same,Potency,[7],inactive
CC(=O)NBr,Potency,[1],inactive
same,Potency,[2],inactive
same,Potency,[3],inactive
same,outcome,[4],inactive
same,Potency,[5],inactive
CCC1(c2ccccc2)C(=O)NC(=O)N(C(=O)c2ccccc2)C1=O (stereo not given),Potency,[1],inactive
same,Potency,[6],inactive
same,Potency,[7],inactive
F/C(COc1ccc2c(c1)[nH]c1ccccc12)=C1/CN2CCC1CC2,Potency,[1],22.4 µM (active)
same,Potency,[8],inactive
same,Potency,[7],inactive
Ic1ccccc1CNC1C2CCN(CC2)C1C(c1ccccc1)c1ccccc1 (stereo not given),Potency,[1],1 µM (active)
same,Potency,[2],inactive
same,Potency,[3],inactive
same,outcome,[4],inactive
same,Potency,[5],inactive
CC1OC1P(=O)(O)O (stereo not given),Potency,[1],inactive
same,Potency,[7],inactive
same,Potency,[2],inactive
O=[N+]([O-])c1cc(O)c(O)c([N+](=O)[O-])c1,Potency,[1],inactive
same,Potency,[2],12.6 µM (active)
same,Potency,[3],inactive
same,outcome,[4],inactive
same,Potency,[5],inactive
NC(=O)c1cc(N2CC2)c([N+](=O)[O-])cc1[N+](=O)[O-],Potency,[1],inactive
same,Potency,[2],inactive
same,Potency,[3],inactive
same,Potency,[5],inactive
CC(N)Cc1c[nH]c2ccc(O)cc12 (stereo not given),Potency,[1],inactive
same,Potency,[2],0.794 µM (active)
same,Potency,[3],inactive
same,outcome,[4],inactive
same,Potency,[5],inactive
NC(Cc1cc(O)c(O)cc1O)C(=O)O (stereo not given),Potency,[1],inactive
same,Potency,[2],inactive
same,Potency,[3],inactive
same,outcome,[4],inactive
same,Potency,[5],inactive
CC(N)Cc1c[nH]c2ccc(OCc3cccs3)cc12 (stereo not given),Potency,[1],2.82 µM (active)
same,Potency,[2],inactive
same,Potency,[3],inactive
same,outcome,[4],inactive
same,Potency,[5],inactive
CC1(C(=O)O)C2CCC(O2)C1(C)C(=O)O (stereo not given),Potency,[1],inactive
same,Potency,[2],inactive
same,Potency,[3],inactive
same,outcome,[4],inactive
same,Potency,[5],inactive
COc1ccc2c(c1)C13CCCCC1C(C2)N(C)CC3 (stereo not given),Potency,[1],inactive
same,Potency,[2],inactive
same,Potency,[3],inactive
same,outcome,[4],inactive
same,Potency,[5],inactive
C/C(O)=C(\C#N)C(=O)Nc1cc(Br)ccc1Br,Potency,[1],inactive
same,Potency,[2],inactive
same,Potency,[3],inactive
same,Potency,[5],inactive
C[N+](C)(C)CC#CCOC(=O)Nc1cccc(Cl)c1,Potency,[1],inactive
same,Potency,[2],inactive
same,Potency,[3],inactive
same,outcome,[4],inactive
same,Potency,[5],inactive
CC(C)(C)c1o[nH]c(=O)c1CC(N)C(=O)O (stereo not given),Potency,[1],inactive
same,Potency,[2],inactive
same,Potency,[3],inactive
same,outcome,[4],inactive
same,Potency,[5],inactive
C#CCN[C@H](C)Cc1ccccc1,Potency,[1],inactive
same,Potency,[2],inactive
same,Potency,[3],inactive
same,outcome,[4],inactive
same,Potency,[5],inactive
N[C@@H](Cn1oc(=O)[nH]c1=O)C(=O)O,Potency,[1],inactive
same,Potency,[2],inactive
same,Potency,[3],inactive
same,outcome,[4],inactive
same,Potency,[5],inactive
CCN(CCCl)Cc1ccccc1Br,Potency,[1],inactive
same,Potency,[2],inactive
same,Potency,[3],inactive
same,outcome,[4],inactive
same,Potency,[5],inactive
CN1c2ccccc2C(NCCCCCCC(=O)O)c2ccc(Cl)cc2S1(=O)=O (stereo not given),Potency,[9],inactive
same,Potency,[6],inactive
same,Potency,[8],inactive
same,Potency,[7],inactive
CCCn1c(C)c(C(=O)c2ccc3ccccc3c2)c2ccccc21,Potency,[1],6.31 µM (active)
same,Potency,[2],inactive
same,Potency,[3],inactive
same,Potency,[5],inactive
CN(N=O)c1cc(O)ccc1O,Potency,[1],inactive
same,Potency,[2],1.78 µM (active)
same,Potency,[5],inactive
NC(=O)CI,Potency,[1],inactive
same,Potency,[2],inactive
same,outcome,[4],inactive
same,Potency,[5],inactive
C[C@H](Cc1ccc2c(c1)OC(C(=O)O)(C(=O)O)O2)NC[C@H](O)c1cccc(Cl)c1,Potency,[1],inactive
same,Potency,[2],inactive
same,Potency,[3],inactive
same,Potency,[5],inactive
C[Se]C[C@H](N)C(=O)O,Potency,[1],inactive
same,Potency,[2],inactive
same,outcome,[4],inactive
same,Potency,[5],inactive
CC(Cc1ccccc1)NC=O (stereo not given),Potency,[9],inactive
same,Potency,[6],inactive
same,Potency,[8],inactive
